# Screening results deposited in PubChem by National Center for Advancing Translational Sciences (NCATS).
# An excerpt weighted towards active compounds, which were near 8.1% of everything screened.
# PINK1 expr mod: A Quantitative High throughput Screen to Identify Chemical Modulators of PINK1 Expression. PINK1 immunofluorescence, high-content cytometry, 24 h. Potency, µM (top dose mostly 76.6 µM), without a hit: at the highest dose activation (PINK1 increase), actives largely listed as activators. 410,000 tested, 0.2% active; active means well fitted activation curve with a large enough effect; inconclusive means small, poorly fitted or top-dose-only effect; cell line not stated here; further: % of control where 0% means no effect; nearly all actives have a fitted effect of over 65% in size
#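 Compound titrations (5 concentrations, 24 h) on a stable cell line; DMSO and CCCP controls. Endpoint: fixed-cell PINK1 immunofluorescence with mitochondrial, cell and nuclear markers, scanned by microplate cytometer.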
# ClpP mod: qHTS Assay for Activators of ClpP; ATP-dependent Clp protease proteolytic subunit (Bacillus subtilis (strain 168)), P80244; purified B. subtilis ClpP, FRET peptide cleavage, 20 min; Potency, µM (series often up to 57.5 µM), without a hit: at the highest dose activity change, negative = active; 340,000 tested, 1.9% active; AID 651965, 2013; active means well fitted falling curve with a large enough effect; inconclusive means small, poorly fitted or top-dose-only effect; inactive means no such curve, though single readings can be large or run the other way; further: the source files actives as falling curves though it sought activators and does not explain the sign; nearly all actives have a fitted effect of over 65% in size
#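 Purified B. subtilis ClpP, 10 microg/mL final in Tris/HCl pH8 with KCl, BSA, glycerol and Tween-20, cleaved an Abz/nitrotyrosine-quenched decapeptide. Fluorescence (ex 320, em 430) was read at 0 and 20 min at room temperature. Delta was normalized to 5.8 microM ADEP and DMSO/no-enzyme controls.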
# RORg inh: qHTS for inhibitors of ROR gamma transcriptional activity; Drosophila S2 Gal4-RORgamma UAS-luciferase reporter, 20 h; Potency, µM (series often up to 53.6 µM), inactives show at the top dose activity change, negative = inhibition, most hits filed as inhibitors; 310,000 tested, 5.4% active; AID 2551, 2010; further: on the % scale 0 is the no-effect control and ±100 the full control effect; nearly all actives have a fitted effect of over 60% in size
#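 Compounds are pin-transferred onto Drosophila Schneider cells expressing a copper-inducible Gal4–ROR gamma transactivation domain fusion. After 1 hr, copper sulfate is added to 700 uM final; luciferase is read 20 hr later.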
# Sfp PPTase inh: qHTS Assay for Inhibitors of Bacillus subtilis Sfp phosphopantetheinyl transferase (PPTase); 4'-phosphopantetheinyl transferase ffp (Bacillus subtilis), Q9F4F7; Biochemical Sfp PPTase activity, qHTS; Potency, µM, for inactives: largest response in the series, negative = inhibition, hits mostly inhibitors; 310,000 tested, 3.5% active; AID 1490, 2009;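 further: the enzyme is Sfp with the accession as filed and its product quenches rhodamine fluorescence; 0% = enzyme reaction without inhibitor and -100% = no enzyme wells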
#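 Fluorescence-quenching assay with 15 nM Sfp, 5 uM rhodamine-CoA and 12.5 uM BHQ-2-labelled ybbR peptide in pH 7.6 Hepes/MgCl2 buffer. Enzyme was pre-incubated with compound for 15 min at room temperature. Rate was taken from the 30-min fluorescence change (525/598 nm).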
# VP16 counter: VP16 counterscreen qHTS for inhibitors of ROR gamma transcriptional activity; Potency, µM (top dose mostly 53.6 µM), for the others: at the highest dose activity, negative = inhibition, usual class: inhibitors; 310,000 tested, 3.5% active; Drosophila S2 Gal4-VP16 UAS-luciferase, luminescence, 20 h;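 further: Gal4-VP16 expression switched on by copper sulfate through the metallothionein promoter; on the % scale 0 is the no-effect control and ±100 the full control effect; nearly all actives have a fitted effect of over 50% in size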
# Epigenetic derep: Quantitative High-Throughput Screen for Regulators of Epigenetic Control; murine LDR cells, GFP reporter derepression, 30 h; Potency, µM (highest dose often 53.9 µM), without a hit: at the top dose GFP activation, actives largely listed as activators; 280,000 tested, 0.2% active; AID 1865, 2009; further: % of control where 0% means no effect; nearly all actives have a fitted effect of over 60% in size
#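 Readout is the number of GFP-expressing murine LDR cells, counted by cytometry following washing. Cells were treated with compound for 30 h at 37 C; the stably integrated CMV-GFP locus is normally silent.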
# Active calls of the source: *; ? = inconclusive; nt = no result given; [ ] = another dose, or the depositor's remark. Unless noted, the call rests on the fitted dose curve; in most records, active means well fitted curve in the direction sought with a large enough effect; inconclusive means small, poorly fitted or top-dose-only effect, or another doubt; inactive means no such curve, though single readings can be large; an effect the other way counts as inactive or inconclusive. Potency means the concentration at half of the fitted maximal effect.
SMILES,PINK1 expr mod,ClpP mod,RORg inh,Sfp PPTase inh,VP16 counter,Epigenetic derep
O=C(NCC1CCCO1)C1c2ccccc2C(=O)N1Cc1ccc2c(c1)OCO2 (stereo not drawn),1%,22µM*,14%,9%,-8%,-2%
O=C1c2ccccc2C2=Nc3ccccc3SC(c3ccc(Cl)cc3)C12 (stereo not drawn),?,-1%,?,1%,-5%,0%
FC(F)(F)c1ccccc1/C=N/n1c(C2CCCCC2)n[nH]c1=S,6%,3%,7.9µM*,?,?,nt
COc1ccccc1/C=C/C(=O)Oc1cccc2cccnc12,0%,-22%,3.2µM*,?,5.6µM*,?
CCOC(=O)c1c(NC(=S)Nc2cc([N+](=O)[O-])ccc2OC)sc2c1CCCCC2,nt,nt,5.6µM*,22µM*,4µM*,-1%
COc1ccccc1S(=O)(=O)Cc1ccc(C(=O)N2CCN(c3cc(Cl)ccc3C)CC2)o1,0%,-3%,nt,nt,nt,0%
COC(=O)/C=c1/s/c(=C(\C#N)C(=O)NCc2ccco2)n(-c2ccc(C)cc2)c1=O,9%,1%,-21%,56µM*,-8%,?
CSc1nc2ccccc2n1Cc1cccc(F)c1,18%,-18%,-33%,1%,14%,-1%
COc1ccc(N2CCN(C(c3ccc(F)cc3)c3sc4nc(-c5ccco5)nn4c3O)CC2)cc1 (stereo not drawn),2%,-3%,nt,nt,nt,-1%
Cc1ccc(Nc2nnns2)cc1,1%,?,-42%,6.3µM*,-16%,1%
Cc1ccc(-c2cc(-c3nnc(SCC(=O)N(C)CCC#N)n3N)c3ccccc3n2)cc1,3%,16µM*,40%,1%,6%,-1%
Cc1ccc(NC(=S)NC(=O)c2ccccc2)cc1NC(=S)NC(=O)c1ccccc1,5%,0%,1.4µM*,25µM*,7.1µM*,?
Nc1c(S(=O)(=O)c2ccccc2)c2nc3ccccc3nc2n1/N=C/c1cccc(O)c1,2%,10µM*,-2%,10%,-1%,-7%
COc1ccccc1CNC(=O)C1CCCN(c2nn3cc(-c4ccc(F)cc4)nc3s2)C1 (stereo not drawn),2%,0%,nt,nt,nt,?
S=C(NCCc1ccncc1)Nc1cccc2ccccc12,-1%,nt,10µM*,2%,?,-8%
O=C(N/N=C/c1cccnc1)c1cccc(S(=O)(=O)Nc2cccc(Cl)c2)c1,0%,nt,10%,11%,4%,4%
O=c1nc(-c2ccccc2)c(-c2ccccc2)n[nH]1,0%,-2%,17%,11%,5%,nt
CC(=O)N(C)c1ccc(OCC(O)Cn2c3ccc(Cl)cc3c3cc(Cl)ccc32)cc1 (stereo not drawn),3%,-4%,20µM*,-5%,4%[0.365 µM],-7%
O=C(N=C1SC2CS(=O)(=O)CC2N1c1c(Cl)cccc1Cl)C1CC1 (stereo not drawn),0%,-1%,2%,4%,3%,nt
Cc1cc(C)cc(NC(=O)c2cc(S(=O)(=O)N3CCOCC3)cn2C)c1,2%,2%,nt,nt,nt,1%
C=CCNC(=S)NNC(=O)C(CCCC)CC(C)(C)O (stereo not drawn),4%,1%,2.8µM*,18µM*,5.6µM*,-5%
COC(=O)c1ccccc1NC(=O)CCCS(=O)(=O)c1nc(-c2ccccc2OC)cc(C(F)(F)F)n1,0%,3%,nt,nt,nt,-2%
Cc1cc2ncn(/N=C/c3ccc(-c4ccccc4)o3)c2cc1C,6%,-12%,11µM*,-40%,20µM*,?
CN(C)c1ccc(CNc2nc3ccccc3s2)cc1,nt,nt,5µM*,11%,7.9µM*,nt
COc1cc(C(=O)NC(=S)Nc2ccccc2[N+](=O)[O-])cc(OC)c1OC,1%,0%,5.6µM*,79µM*,?,0%
SMILES,PINK1 expr mod,ClpP mod,RORg inh,Sfp PPTase inh,VP16 counter,Epigenetic derep
O=C(CSC1=NNC(c2ccccn2)S1)Nc1ccc(C(F)(F)F)cc1 (stereo not drawn),3%,nt,3.2µM*,10%,5µM*,2%
C=CCSC1=C(C#N)C(c2ccccc2OCC)CC(=O)N1 (stereo not drawn),?,1%,-22%,71µM*,11%,0%
COc1ccc(/C=C/c2nnc(NC(=O)COc3ccc(C)cc3)s2)cc1,7%,16µM*,1%,10%,-8%,1%
CC(=O)N1CCC[C@H]1C(=O)N1CCc2c(cnc(C)c2CNC(=O)/C=C/c2cccs2)C1,0%,nt,nt,nt,nt,nt
CNC(=S)N1N=C(c2ccc(OC)cc2)CC1c1ccc(N(C)C)cc1 (stereo not drawn),-2%,-1%,13µM*,1%,?,-1%
CCOC(=O)CN1C(=O)C(Sc2n[nH]c(-c3ccc(C)cc3)n2)CCc2ccccc21 (stereo not drawn),13%[38.3 µM],0%,?,9%,-27%,2%
C#CCOc1c(Cl)cc(/C=C2/C(=O)ON=C2C)cc1OCC,0%,-2%,26%,79µM*,2%,nt
CS(=O)(=O)c1ccc(C(=O)OC2CCOC2=O)cc1[N+](=O)[O-] (stereo not drawn),3%,nt,4.5µM*,7%,?,nt
Cc1cc(C(=O)NCc2ccco2)c2cc(F)ccc2n1,2%,-1%,22%,-1%,1%,-4%
CCOC(=O)C1=C(O)/C(=C/c2ccccn2)SC1=Nc1ccc(Cl)cc1,13%,1%,-25%,32µM*,-28%,4%
N#CC1=C(SCc2ccccc2)NC(=O)CC1c1ccco1 (stereo not drawn),4%,-7%,20%,45µM*,-2%,-3%
C=CCNC(=S)NC1CC(C)(C)NC(C)(C)C1,1%,2%,7%,29%,-7%,-4%
CCSC1=N/C(=C\c2ccc(OC)cc2)C(=O)N1,2%,1%,-3%,-48%,-9%,-1%
O=C(CNCc1ccncc1)Nc1cc(S(=O)(=O)N2CCCCC2)ccc1Cl,2%,-3%,-22%,45µM*,15%,1%
COc1ccc(NC(=O)CC2SC(=NCC3CCCO3)NC2=O)cc1 (stereo not drawn),0%,4%,-1%,7%,0%,-3%
O=C(c1cccc(Cl)c1)N1CCCC(c2ccc(Cl)cc2)=N1,nt,-2%,?,-26%,?,-2%
C#CCOCCOCCOCCNc1nc(N2CCOCC2)nc(N2CCN(C(=O)[C@H](Cc3cc4ccccc4[nH]3)n3cc([C@@H](N)C(C)CC)nn3)CC2)n1 (stereo partly drawn),2%,-5%,23%,-4%,-4%,-5%
Cc1ccc2c(=O)cc(C(=O)Nc3ccc(S(=O)(=O)N(C)Cc4ccccc4)cc3)oc2c1,7%,-8%,nt,nt,nt,-1%
